Screening data: PubChem BioAssay, several laboratories
FBA Mtb inh = Mtb fructose-bisphosphate aldolase inhibition | AID 588726 | P9WQA3 | purified M. tuberculosis FBA, fluorescence read-out | 2.3% of 360,000 active | inhibition, % at 1 µM; in the data active means inhibition above about 27%;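 further: 0% = vehicle and 100% = reference inhibitor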
PrPC surface inh = inhibitors of human cell surface prion protein PrPC; TR-FRET read-out; 0.43% of 370,000 active; inhibition, % at 13.8 µM; P04156; in the data active means inhibition above about 24%; further: 0% = median of the test wells and 100% = reference compound wells
TcdB GH inh = TcdB glycohydrolase inhibition; AID 652162; inhibition, % at 9.99 µM; TcdB glycohydrolase enzymatic assay, plate reader; P18177; 0.24% of 350,000 active
Target sequence (P18177 whole entry, looked up): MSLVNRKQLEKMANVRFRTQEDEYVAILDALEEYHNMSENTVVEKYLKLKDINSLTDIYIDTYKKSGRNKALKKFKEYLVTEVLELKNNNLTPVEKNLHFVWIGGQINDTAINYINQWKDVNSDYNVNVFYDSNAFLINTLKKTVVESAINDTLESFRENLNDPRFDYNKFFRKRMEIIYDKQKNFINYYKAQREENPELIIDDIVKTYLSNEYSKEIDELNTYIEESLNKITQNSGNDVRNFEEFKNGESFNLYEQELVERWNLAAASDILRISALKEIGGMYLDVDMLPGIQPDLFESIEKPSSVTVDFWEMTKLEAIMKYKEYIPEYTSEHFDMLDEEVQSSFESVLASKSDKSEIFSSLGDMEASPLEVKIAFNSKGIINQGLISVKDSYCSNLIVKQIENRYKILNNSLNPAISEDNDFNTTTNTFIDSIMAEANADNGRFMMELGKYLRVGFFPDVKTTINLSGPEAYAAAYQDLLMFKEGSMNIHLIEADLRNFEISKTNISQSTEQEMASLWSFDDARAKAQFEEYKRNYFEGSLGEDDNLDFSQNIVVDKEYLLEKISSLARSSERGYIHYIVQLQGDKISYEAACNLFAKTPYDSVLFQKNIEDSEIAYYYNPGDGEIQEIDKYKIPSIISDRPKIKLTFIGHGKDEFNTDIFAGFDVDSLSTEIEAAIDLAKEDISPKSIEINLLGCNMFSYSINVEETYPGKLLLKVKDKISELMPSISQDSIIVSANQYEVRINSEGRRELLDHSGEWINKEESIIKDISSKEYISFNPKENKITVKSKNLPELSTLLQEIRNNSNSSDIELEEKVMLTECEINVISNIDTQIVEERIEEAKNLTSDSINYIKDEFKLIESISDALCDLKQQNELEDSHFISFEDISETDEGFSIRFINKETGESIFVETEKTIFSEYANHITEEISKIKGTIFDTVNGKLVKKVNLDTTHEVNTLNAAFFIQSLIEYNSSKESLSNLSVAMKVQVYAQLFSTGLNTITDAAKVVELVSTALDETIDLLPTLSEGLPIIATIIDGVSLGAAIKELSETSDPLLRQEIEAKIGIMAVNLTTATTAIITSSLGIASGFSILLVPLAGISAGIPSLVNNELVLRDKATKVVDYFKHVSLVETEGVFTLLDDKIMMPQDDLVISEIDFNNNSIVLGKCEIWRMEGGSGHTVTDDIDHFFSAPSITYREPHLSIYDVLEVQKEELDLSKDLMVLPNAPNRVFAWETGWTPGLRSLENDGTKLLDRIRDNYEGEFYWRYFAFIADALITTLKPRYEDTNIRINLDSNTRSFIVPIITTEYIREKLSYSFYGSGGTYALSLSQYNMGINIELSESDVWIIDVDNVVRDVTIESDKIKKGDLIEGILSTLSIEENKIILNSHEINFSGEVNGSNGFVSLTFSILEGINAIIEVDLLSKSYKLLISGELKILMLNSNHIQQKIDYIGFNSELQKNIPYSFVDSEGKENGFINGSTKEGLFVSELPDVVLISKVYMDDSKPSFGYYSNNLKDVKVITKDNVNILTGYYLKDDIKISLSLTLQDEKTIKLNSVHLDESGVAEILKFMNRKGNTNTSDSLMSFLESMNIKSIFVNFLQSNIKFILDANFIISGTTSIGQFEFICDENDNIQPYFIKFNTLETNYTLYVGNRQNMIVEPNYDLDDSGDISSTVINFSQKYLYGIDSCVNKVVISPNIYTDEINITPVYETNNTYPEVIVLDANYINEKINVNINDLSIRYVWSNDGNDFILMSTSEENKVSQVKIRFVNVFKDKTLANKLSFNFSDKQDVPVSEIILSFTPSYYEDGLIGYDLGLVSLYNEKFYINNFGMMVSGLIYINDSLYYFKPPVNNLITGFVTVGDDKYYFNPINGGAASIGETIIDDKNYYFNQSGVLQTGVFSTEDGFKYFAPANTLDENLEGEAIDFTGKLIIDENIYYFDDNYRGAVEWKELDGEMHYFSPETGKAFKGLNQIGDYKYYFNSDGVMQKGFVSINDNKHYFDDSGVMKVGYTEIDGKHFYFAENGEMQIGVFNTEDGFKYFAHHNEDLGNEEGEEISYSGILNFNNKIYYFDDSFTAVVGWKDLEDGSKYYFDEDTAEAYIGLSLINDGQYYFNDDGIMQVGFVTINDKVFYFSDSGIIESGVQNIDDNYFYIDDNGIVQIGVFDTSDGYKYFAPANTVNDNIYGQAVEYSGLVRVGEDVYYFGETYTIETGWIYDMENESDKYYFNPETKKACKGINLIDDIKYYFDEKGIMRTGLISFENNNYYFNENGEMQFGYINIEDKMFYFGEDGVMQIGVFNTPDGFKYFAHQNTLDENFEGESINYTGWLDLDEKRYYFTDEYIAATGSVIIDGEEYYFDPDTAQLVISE
GDH-TPI counter-1 = inhibits GDH-TPI coupling enzymes, artifact for Mtb FBA screen; 1.2% of 360,000 active; AID 588335; inhibition, % at 4.8 µM; GDH-TPI coupled enzyme counterscreen, NADH absorbance; in the data active means inhibition above about 30%;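 further: 0% = DMSO wells and 100% = wells lacking the enzyme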
Y pestis TopoI = Y. pestis Topo-I inhibition via cleavage products; Y. pestis Topo-I cleavage product accumulation, plate reader; activity, % at 10 µM; 0.064% of 360,000 active; AID 504884; in the data active means activity above about 50%, passing the limit was not always enough
Mtb FBA confirm = confirmation of M. tuberculosis fructose-bisphosphate aldolase inhibitors | purified M. tuberculosis FBA, fluorescence read-out | shares compounds with FBA Mtb inh | inhibition, % at 1 µM | 78% of 5,600 active; in the data active means inhibition above about 27%;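 further: 0% = vehicle wells and 100% = reference inhibitor wells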
GDH-TPI counter-2 = inhibits GDH-TPI coupling enzymes, flagging Mtb FBA hits | GDH-TPI coupled enzyme counterscreen, fluorescence | AID 652141 | 81% of 5,600 active | inhibition, % at 1 µM | shares compounds with FBA Mtb inh
GDH-TPI dose = counter-screen for M. tuberculosis FBA inhibitors: GDH-TPI dose response; GDH-TPI coupled enzyme assay, fluorescence, artifact counterscreen; IC50, µM; AID 652145; 79% of 170 active; shares compounds with FBA Mtb inh; call rule not given here
The depositor's hits bear a star; . = not tested or not shown; + = active, no number. An excerpt weighted towards active compounds, which were near 3.2% of everything screened. Unless noted, no stated cut-off is given here; in the data, active means inhibition above about 10%; inactive means the rest.

SMILES | FBA Mtb inh | PrPC surface inh | TcdB GH inh | GDH-TPI counter-1 | Y pestis TopoI | Mtb FBA confirm | GDH-TPI counter-2 | others
CC1=CC(C)C(/C=N/n2cnnc2)C(C)C1 (stereo unspecified) | 2 | 6 | . | -4 | -5 | . | .
CCOC(=O)c1sc(N(C)C)nc1-c1ccccc1 | 39* | -6 | . | 14 | -8 | 136* | 97*
CCOC(=O)c1c(C)n(-c2ccc(F)cc2)c2ccc(O)cc12 | 35* | . | 1 | -3 | -1 | 44* | 24*
Nc1nc2ccc(S(=O)(=O)c3ccc4nc(N)sc4c3)cc2s1 | 28* | -3 | . | 8 | -6 | 72* | 49*
COC(=O)c1ccc(/C=C/c2ccc3cccc(OC)c3n2)cc1 | 60* | -15 | 0 | 37* | 30 | + | +
CSc1scc2c1-c1nc(SCC(=O)C(C)(C)C)ncc1CC2 | 30* | 2 | 3 | -5 | 13 | 67* | 48*
CN(CCC#N)C(=O)COC(=O)c1cc(Cl)cc(Cl)c1N | 93* | 0 | 0 | 4 | 2 | -2 | -5
CCN1[C@H](C(=O)NCCc2cn(C)cn2)[C@@H](CO)[C@@H]2Cn3c(ccc(-c4ccc(F)cc4)c3=O)[C@@H]21 | . | . | 0 | . | . | . | .
N#Cc1nc(-c2ccccc2)oc1NCCCn1ccnc1 | 100* | 2 | 0 | 11 | 4 | 139* | 89*
Cc1cc2ccccc2c(=O)n1CC(=O)NCc1ccco1 | 4 | -3 | . | 6 | 16 | . | .
C=CCNC(=O)C(C#N)c1nc2ccccc2nc1N1CCCCCC1 (stereo unspecified) | 41* | -9 | . | 15 | 32 | + | +
COc1cc2c(N3CCOCC3)cc(O)c(CC(=O)Nc3ccccc3)c2cc1OC | 31* | 1 | . | 3 | -6 | 6 | -4
CC(C)(C)C(=O)Oc1ccc2cc(-c3ccc4ccccc4n3)c(=O)oc2c1 | 8 | -11 | 0 | -1 | -2 | . | .
C[C@H](CO)N1C[C@H](C)[C@H](CN(C)C)Oc2ccc(NC(=O)CCCCCC(=O)Nc3ccccc3N)cc2C1=O | . | . | 2 | . | . | . | .
CCCCn1nc2cc(C(=O)NCc3ccc4c(c3)OCO4)ccc2c1OCC | 34* | 2 | 0 | -1 | -5 | 176* | 141*
COc1ccc(Cl)cc1N/C(N)=N/c1nc(CSc2ccc(C)cc2)cc(=O)[nH]1 | 5 | -1 | . | 4 | -5 | . | .
C/C(=N\NC(=O)c1cc2ccccc2cc1O)c1ccc(C)o1 | 0 | 2 | -3 | 20 | -10 | . | .
Cn1c(C(=O)N[C@@H](Cc2ccccc2)C(=O)O)cc2cc(F)ccc21 | 8 | 5 | -6 | -9 | -4 | . | .
COCCCNC(=O)c1cc2c(-c3cccc(OC)c3)nn(C)c2s1 | 89* | 5 | 1 | 11 | -6 | 119* | 107*
CCOCCCNC(=O)c1cc2cc3cc(OC)ccc3nc2o1 | 110* | -30 | 0 | 2 | -11 | 91* | 66*
Cc1ccc(S(=O)(=O)Nc2ccc3c(c2)CC(=O)N([C@H](C)CO)C[C@@H](C)[C@@H](CN(C)S(=O)(=O)c2cn(C)cn2)O3)cc1 | . | . | 1 | . | . | . | .
COCCCNC(=O)C[C@H]1C[C@H](C(=O)N2CCCCC2)[C@@]2(C)c3[nH]c4cc(-c5ccco5)ccc4c3CCN2C1=O | 27* | -2 | 1 | -1 | 47 | 68* | 52*
CCOc1ccc2nc(NCCCNS(=O)(=O)c3ccccc3)c(C#N)cc2c1 | 37* | -9 | . | 3 | 27 | 98* | 64*
CCOc1ccc(NC(=O)Nc2cc(OCC(F)(F)F)cc(OCC(F)(F)F)c2)cc1 | 0 | 10 | 1 | 14 | 5 | . | .
COc1ccc(S(=O)(=O)N[C@H]2CC[C@H](CC(=O)N3CCN(c4ccccc4)CC3)O[C@H]2CO)cc1 | . | . | 0 | . | . | . | .
SMILES | FBA Mtb inh | PrPC surface inh | TcdB GH inh | GDH-TPI counter-1 | Y pestis TopoI | Mtb FBA confirm | GDH-TPI counter-2 | others
O=C(Cc1ccccc1)N/N=C/c1ccc(-c2ccc([N+](=O)[O-])cc2)o1 | -2 | -12 | . | 13 | -3 | . | .
COc1ccc(-c2nc3n(c(=O)c2C#N)CCS3)cc1 | 28* | -5 | 3 | 7 | 0 | 32* | 28*
Cc1ccsc1C1NC(=O)c2c(sc3c2CCN(C)C3)N1 (stereo unspecified) | 44* | -15 | 1 | 12 | -2 | -5 | -5
Cc1cccc(-c2nc(C#N)c(NCc3ccco3)o2)c1 | 48* | 4 | -1 | 5 | 0 | 165* | 135*
C[C@@H]1CN([C@@H](C)CO)C(=O)c2cc(N(C)C)ccc2O[C@@H]1CN(C)C(=O)Nc1cccc2ccccc12 | . | . | -7 | . | . | . | .
C[C@@H]1CN([C@@H](C)CO)C(=O)c2cccc(NC(=O)c3ccncc3)c2O[C@@H]1CN(C)S(=O)(=O)c1cccs1 | . | . | 1 | . | . | . | .
Cc1ccc(-n2c(-c3ccco3)nc3nc4ccccc4nc32)cc1 | 25 | -6 | 0 | 16 | 3 | . | .
COc1cc2[nH]c3c(=O)n(CCN4CCCCC4)cnc3c2cc1OC | 41* | 0 | . | 24 | 17 | 107* | 92*
CCCNC(=O)C[C@@H]1C[C@@H]2c3cc(NC(=O)C4CCC4)ccc3O[C@@H]2[C@H](CO)O1 | . | . | 1 | . | . | . | .
CCOC(=O)c1ccc(C(=O)OCC)c(NC(=S)Nc2ccc([N+](=O)[O-])cc2OC)c1 | 31* | -7 | . | 19 | -3 | -4 | -6
CN(C)CCCOc1ccc(-c2cccc3nncn23)cn1 | 43* | -6 | 1 | 10 | -1 | 146* | 120*
N#CC12COC3(CCCCC3C1(C#N)C#N)OC2=N (stereo unspecified) | 39* | -9 | 5 | 9 | 2 | 75* | 61*
CCOC(=O)C1=C(C)NC(=S)N(C(C)=O)C1c1ccc(OC)c(OC)c1 (stereo unspecified) | 0 | 8 | 1 | 11 | 1 | . | .
CC(=O)NCCNC(=O)C1Cc2c(-c3ccc4c(c3)OCO4)ccnc2O1 (stereo unspecified) | 65* | 12 | 0 | -9 | -7 | 19 | -3 | GDH-TPI dose=2.9*
CCCCn1c2nc3ccccc3nc2c2c(=O)n(C(C)CC)cnc21 (stereo unspecified) | 13 | 7 | . | 14 | -9 | . | .
COc1ccc2c3c(n(C)c2c1)[C@H](CO)N(S(C)(=O)=O)CC31CCN(C(=O)C2CC2)CC1 | . | . | 1 | . | . | . | .
COc1ccccc1S(=O)(=O)N1CC[C@@H]2[C@H]1c1cc(-c3ccc(C#N)cc3)ccc1N[C@@H]2CO | . | . | -1 | . | . | . | .
Cc1cc(OC(C)C(=O)NCC(O)c2ccccc2)c2c3c(c(=O)oc2c1)CCCC3 (stereo unspecified) | 81* | -7 | 1 | 6 | 16 | 169* | 131*
O=C(C[C@H]1CC[C@H]2[C@@H](COC[C@@H](O)CN2C(=O)c2ccccc2F)O1)N1CCOCC1 | . | . | 2 | . | . | . | .
Clc1cccc(-c2ccc(CNCc3ccccn3)o2)c1 | 1 | -1 | 2 | 3 | 15 | . | .
